gsp antagonist: qHTS for Antagonists of gsp, the Etiologic Mutation Responsible for Fibrous Dysplasia/McCune-Albright Syndrome: qHTS. gsp-mutant cells, cAMP HTRF, 30 min. Potency, µM (titrated, usually from 76.9 µM), for inactives: at the highest dose activity change, negative = inhibition, hits mostly inhibitors. actives 0.4% (n = 340,000). AID 624288, 2012; calls by dose curve; cell line not stated here;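 further: intracellular cAMP measured with PDE inhibitor Ro 20-1724 present during compound exposure; potency means the concentration at half of the fitted maximal effect; on the % scale 0 is the no-effect control and ±100 the full control effect; nearly all actives have a fitted effect of over 65% in size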
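Cells, 2000/well, grown 16–24 h in DMEM 10% FBS with 0.5 mg/ml G418, then compounds plus […] (300 uM addition stock), 30 min at 37C. cAMP read by HTRF (cAMP-d2 and anti-cAMP antibody-K in lysis buffer) after 30 min RT.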
ClpP mod: qHTS Assay for Activators of ClpP. actives 1.9% (n = 340,000). purified B. subtilis ClpP, FRET peptide cleavage, 20 min. ATP-dependent Clp protease proteolytic subunit (Bacillus subtilis (strain 168)), P80244. Potency, µM (series often up to 57.5 µM), for inactives: at the highest dose activity change, negative = active; active means well fitted falling curve with a large enough effect; inconclusive means small, poorly fitted or top-dose-only effect; inactive means no such curve, though single readings can be large or run the other way; further: potency means the concentration at half of the fitted maximal effect; the source files actives as falling curves though it sought activators and does not explain the sign; nearly all actives have a fitted effect of over 65% in size
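ClpP 10 microg/mL final, pH 8 Tris/KCl buffer with BSA, glycerol, Tween-20; compound pinned in; FRET-FV substrate; RT 20 min; Ex320/Em430; ΔFRET vs ADEP 5.8 microM, DMSO, no enzyme.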
RXFP1 agonist: qHTS Assay for Agonists of the Relaxin Receptor RXFP1; actives 0.3% (n = 370,000); HEK293T-RXFP1 cAMP TR-FRET, 30 min; response scale: percent of porcine relaxin response, buffer zero; Relaxin receptor 1 (Homo sapiens), Q9HBX9; Potency, µM (highest dose often 57.5 µM), for inactives: top-dose activation, usual class: activators; AID 2676, 2010; active means well fitted activation curve with a large enough effect; inconclusive means small, poorly fitted or top-dose-only effect; further: potency means the concentration at half of the fitted maximal effect; on the % scale 0 is the no-effect control and ±100 the full control effect; nearly all actives have a fitted effect of over 60% in size
Target sequence (Q9HBX9 whole entry, looked up): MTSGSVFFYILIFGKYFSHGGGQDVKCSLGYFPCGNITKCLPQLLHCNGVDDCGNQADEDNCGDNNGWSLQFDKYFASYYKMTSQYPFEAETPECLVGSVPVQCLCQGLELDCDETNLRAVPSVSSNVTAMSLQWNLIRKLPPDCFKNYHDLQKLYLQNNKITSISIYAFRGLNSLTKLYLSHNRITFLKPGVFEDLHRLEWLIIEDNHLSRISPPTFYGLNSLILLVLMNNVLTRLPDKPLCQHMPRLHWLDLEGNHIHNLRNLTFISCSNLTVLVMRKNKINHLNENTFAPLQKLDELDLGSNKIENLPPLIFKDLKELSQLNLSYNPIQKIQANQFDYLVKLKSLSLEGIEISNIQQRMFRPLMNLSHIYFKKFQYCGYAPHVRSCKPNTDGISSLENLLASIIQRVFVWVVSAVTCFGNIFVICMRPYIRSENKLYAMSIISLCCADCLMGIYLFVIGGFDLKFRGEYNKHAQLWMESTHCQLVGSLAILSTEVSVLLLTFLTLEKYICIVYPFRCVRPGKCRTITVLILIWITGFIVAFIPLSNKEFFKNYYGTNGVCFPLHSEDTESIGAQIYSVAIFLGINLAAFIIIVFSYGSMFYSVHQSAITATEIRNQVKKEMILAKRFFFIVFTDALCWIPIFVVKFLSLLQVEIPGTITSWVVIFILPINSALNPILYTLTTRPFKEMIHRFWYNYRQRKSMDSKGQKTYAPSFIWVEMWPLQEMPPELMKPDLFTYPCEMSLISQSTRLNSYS
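HEK293 cells stably expressing RXFP1, treated 30 min at 37C with compounds plus PDE4 inhibitor Ro 20174; cAMP measured by HTRF TR-FRET. Normalized to buffer and 29 nM porcine relaxin; EC50 by Hill fit.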
gsp agonist: qHTS for Agonist of gsp, the Etiologic Mutation Responsible for Fibrous Dysplasia/McCune-Albright Syndrome: qHTS | Potency, µM (top dose mostly 76.9 µM), for inactives: at the top dose activation (cAMP increase), actives largely listed as activators | gsp mutant cells, cAMP HTRF, 30 min | actives 0.13% (n = 340,000) | AID 624287, 2012; active means well fitted activation curve with a large enough effect; inconclusive means small, poorly fitted or top-dose-only effect, or another doubt; inactive means no such curve, though single readings can be large or run the other way; cell line not stated here;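 further: phosphodiesterase inhibitor Ro 20-1724 added with compounds to block cAMP breakdown; potency means the concentration at half of the fitted maximal effect; nearly all actives have a fitted effect of over 60% in size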
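Cells stably selected in G418 were plated at 2000/well, grown 16-24 hr, then given compounds in DMSO with the PDE inhibitor […] (300 uM solution added) for 30 min at 37C; cAMP was read by HTRF.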
RXFP1 antagonist: qHTS Assay for Antagonists of the Relaxin Receptor RXFP1; activity change, negative = inhibition, % at 57.5 µM; HEK293-RXFP1, relaxin-stimulated cAMP HTRF, 30 min; stronger effect = lower value; actives 0.59% (n = 350,000); AID 1259400, 2018; Relaxin receptor 1 (Homo sapiens), Q9HBX9;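 active means activity change of -60% or lower, but not beyond a set lower limit; inconclusive means change between -60% and -40%, or beyond the set limit; inactive means change above -40%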; further: on the % scale 0 is the no-effect control and ±100 the full control effect
Akt phos inh: HTS Assay for Inhibitors of Akt Phophorylation: Primary Screen; actives 0.32% (n = 360,000); Neuro2A IGF-stimulated pAkt S473 HTRF, 20 min; stronger effect = lower value; activity change, % for hits at 50 µM; in the data active means activity change below about -80%; inconclusive means mostly about -51% to -80%; further: on the % scale 0 is the no-effect control and ±100 the full control effect
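Neuro2A cells (4,500/well, DMEM with 0.5% FBS) were treated with compound at a single 50 µM final concentration, stimulated with 6 nM IGF for 20 min at 37 °C, and lysed. Phospho-Akt Ser473 was read by HTRF as 665/615 ratio ×10^4.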
* marks the source's active call; other numbers are inactive results; i = inactive; ? = inconclusive; . = no result shown; [ ] = another dose, or the depositor's remark. Only some compounds are listed: those with a hit (about 2.7% of all), similar ones and a draw of the others.

SMILES	gsp antagonist	ClpP mod	RXFP1 agonist	gsp agonist	RXFP1 antagonist	Akt phos inh
O=C(C[n+]1cc(Br)cc(Br)c1)c1ccc2c(c1)CCCC2	.	0%	.	.	.	.
COc1ccc(OC)c(N=c2oc3cc(O)ccc3cc2C(N)=O)c1	-2%	28µM*	0%	2%	-3	i
Cc1nn(-c2ccccc2)c(OC(=O)C(C)(C)C)c1Sc1ccccc1	.	-3%	0%	.	5	.
O=C(NC12CC3CC(CC(C3)C1)C2)c1ccc(-c2ccc(Cl)cc2)o1	-10%	32µM*	2%	-15%	-5	i
COc1ccc(/C=N/c2c(-c3ccco3)nc3ccccn23)cc1OC	8%	28µM*	-3%	8%	8	i
O=C(Nc1ccc2c(c1)OCO2)N1CCN(C/C=C/c2ccccc2)CC1	2%	-3%	0%	3%	-5	-83%*
CC1(C(=O)NS(=O)(=O)c2cccc(C#N)c2)CCN1C(=O)c1ccccc1 (stereo not given)	.	-1%	.	.	.	i
CCOC(=O)C[C@@H]1OC[C@H](C(C)C)N1S(=O)(=O)c1ccc(C)cc1	.	-3%	.	.	.	i
Fc1ccc2[nH]c(-c3cccs3)cc2c1	.	11µM*	4%	.	-1	.
CS(=O)(=O)Oc1ccc(Br)c2cccnc12	11%	-2%	0%	20%	-1	i
Cc1nc2ccc(NC(=O)c3cccc(S(=O)(=O)N(C)c4ccccc4)c3)cc2s1	35µM*	-17%	4%	-69%	.	i
Cc1ccc(C)c(N2CCN(CCN3CCCCC3)CC2)c1	3%	2%	0%	8%	0	i
Cc1ccc(C(=O)Nc2nc(=O)n(C(=O)c3ccccc3C)s2)cc1	40µM*	0%	0%	1%	-10	i
O=C(CCCCCn1c(=S)[nH]c2ccc(N3CCOCC3)cc2c1=O)NCc1ccccc1Cl	?	-3%	?	-1%[15.4 µM]	-104*	i
CSc1ccc(S(=O)(=O)Nc2ccc3c4c(cccc24)CC3)cc1	28µM*	-1%	-1%	-26%	-16	i
CC1=CC(C)(C)Nc2ccc(C)cc21	-4%	32µM*	1%	-24%	-4	i
COc1cccc(C(=O)COc2ccc3c(C)c(Cc4ccccc4)c(=O)oc3c2)c1	12%	-2%	0%	0%[15.4 µM]	6	i
Cc1ccccc1-n1nc(C)c2cc(C(=O)NCc3cccnc3)sc21	?	28µM*	0%	-18%	-12	i
CCN(CC)c1ccc(/C=C/c2ccnc3ccccc23)cc1	.	4%	.	.	.	.
O=c1c2ccccc2[nH]c(=S)n1CCc1ccccc1	11%	7.1µM*	-1%	-15%	-11	i
Cc1cccc(N=Cc2cc(Br)cc(Cl)c2O)c1	-34%	.	9%	3%[15.4 µM]	-64*	i
CCc1ccc(-n2nc(CO)c(C(=O)NCCOC)n2)cc1	.	13µM*	0%	.	-2	.
Cn1c(=S)[nH]c2c(c1=O)C(C)(C)Cc1ccccc1-2	-2%	.	16µM*	92%[15.4 µM]	29	i
Cc1nc(-c2c(C(F)(F)F)noc2-c2ccc(O)cc2O)cs1	-7%	-4%	0%	0%	-3	i
Cc1ccc(NC2CCCN(C(=O)c3ccc4nccnc4c3)C2)cc1C (stereo not given)	-13%	16µM*	-2%	7%[15.4 µM]	-5	i
SMILES	gsp antagonist	ClpP mod	RXFP1 agonist	gsp agonist	RXFP1 antagonist	Akt phos inh
CCOC(=O)COc1ccccc1C1Nc2ccccc2C(=O)N1c1cccc(Cl)c1 (stereo not given)	-9%	25µM*	4%	9%	-5	i
Cc1oc(-c2ccccc2)nc1Cn1cccc1C1=NC(c2ccccc2)CO1 (stereo not given)	?	?	0%	-20%	-16	i
Cc1cccc(N2CCN(C(=O)c3ccc4nc(N5CCC(C)CC5)sc4c3)CC2)c1C	.	-5%	0%	.	.	.
CC(C)Cn1c(C(C)C)nc([N+](=O)[O-])c1Sc1ccc(Cl)cn1	-4%	1%	1%	-14%	9	i
Cc1ccc(CC(NC(=O)c2ccc(C)cc2)C(=O)O)cc1 (stereo not given)	-3%	-3%	.	.	.	i
Cc1ccc(CNC(=O)c2ccc(N3CCC4(CC3)CC(c3ccccc3)=NO4)c(N)c2)cc1	-4%	8.9µM*	1%	?	.	i
CCCCCC(=O)Nc1c(-c2ccc(OC)cc2)c(=O)c2ccccc2n1C	3%	25µM*	1%	?	9	i
Cc1c(CC(=O)NCCc2ccccc2)c(=O)oc2c(C)c3occ(C(C)(C)C)c3cc12	.	32µM*	2%	.	-6	.
O=C(O)/C=C/c1nc(-c2ccccc2)n2ccccc12	-17%	32µM*	6%	?	-1	i
COc1ccc(CC(=O)Nc2cccc(-c3nnc(-c4ccco4)o3)c2)cc1	?	2%	0%	-5%[15.4 µM]	-28	i
CSc1ccc(CCNC(=O)NCc2noc3ccccc23)cc1	.	-1%	1%	.	-17	.
COc1ccc2c(c1)C(c1cccs1)=NNC(c1ccncc1)=N2	-24%	3%	1%	-25%	-7	i
C=C(C)C(=O)Oc1ccc(N=Nc2ccc(C)cc2)ccc1=O	-10%	-1%	.	-2%[15.4 µM]	-70*	i
CC(OC(=O)CCN=C1NS(=O)(=O)c2ccccc21)C(=O)Nc1ccc(N(C)C)cc1 (stereo not given)	7.1µM*	-1%	-1%	-27%	.	i
Cc1ccc(NC(=O)COc2ccc(/C=N/NC(=O)CSCc3ccccc3)cc2)cc1	-9%	-8%	-1%	1%	-15	i
CC(C)(C)OC(=O)C[C@H]1C/C=C\C[C@H](CC(=O)NCCO)C(=O)N2CCC[C@@H]2COC1=O	8%	1%	.	-40%	.	i
Cc1cc(NC(=O)CSc2nc(N)c(NC(=O)c3ccccc3F)c(=O)[nH]2)no1	4%	16µM*	2%	2%[15.4 µM]	-4	i
COCCNC(=O)c1nn(-c2ccc(Cl)cc2)nc1CO	.	14µM*	-1%	.	-8	.
